Screens (PubChem)
USP17 block: blocks human USP17 ubiquitin-rhodamine cleavage; A8MUK1; purified USP17, Ub-rhodamine cleavage fluorescence, 3 h; inhibition, % at 50 µM; hit rate 6.5% among 47,000; AID 1645855
USP30 block: inhibitors of human USP30 deubiquitinase; Q70CQ3; AID 1645860; inhibition, % at 25 µM; purified USP30, Ub-rhodamine cleavage fluorescence; hit rate 5.3% among 47,000
OTUD3 inh: human OTUD3 deubiquitinase inhibition. purified OTUD3, Ub-rhodamine fluorescence, 2 h. hit rate 0.7% among 47,000. Q5T2D3. inhibition, % at 25 µM
Target sequence (Q5T2D3 whole entry, looked up): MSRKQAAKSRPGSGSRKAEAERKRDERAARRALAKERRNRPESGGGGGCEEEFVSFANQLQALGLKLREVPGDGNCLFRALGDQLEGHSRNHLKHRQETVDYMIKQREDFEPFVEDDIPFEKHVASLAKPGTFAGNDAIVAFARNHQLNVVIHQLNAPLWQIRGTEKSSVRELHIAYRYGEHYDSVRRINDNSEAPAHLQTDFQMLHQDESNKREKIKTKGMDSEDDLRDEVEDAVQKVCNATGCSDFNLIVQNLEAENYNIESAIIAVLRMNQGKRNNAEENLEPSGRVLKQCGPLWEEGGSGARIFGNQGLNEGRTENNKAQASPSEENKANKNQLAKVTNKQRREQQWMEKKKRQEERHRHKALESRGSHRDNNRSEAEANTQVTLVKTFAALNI
USP28 inh: blocks human USP28 ubiquitin-rhodamine cleavage | hit rate 3% among 47,000 | inhibition, % at 25 µM | purified USP28, Ub-rhodamine cleavage fluorescence, 30 min | Q96RU2
A number is an active result; – = inactive; · = not tested or not shown. This is a sample that favours compounds with a hit; in the whole collection about 12% have one here. Cut-off read from the data, not from the text of the source: active = inhibition above about 30%; inactive = the rest.

SMILES	USP17 block	USP30 block	OTUD3 inh	USP28 inh
O=S(=O)(NC(c1ccc(Cl)cc1)c1nnc(-c2ccccc2)o1)c1ccc(F)cc1 (stereo unspecified)	·	–	–	–
COc1cccc(CNC(=O)c2cnn3c4c(cnc23)CCCCC4)c1	–	–	–	–
COc1ccc(-c2nc(-c3nnn(Cc4ccccc4)c3C)no2)cc1OC	–	–	–	–
Cc1cc2c(cc1CCc1cc3c(cc1C)OCO3)OCO2	–	–	–	–
O=C(Nc1cccc(F)c1)c1cnn(-c2ccccc2)c1C1CCNCC1	–	–	–	–
N#Cc1cccc(NC(=O)Nc2cccn(Cc3ccccc3F)c2=O)c1	85	–	84	82
Cc1ccc(N2CC(=O)N(c3ccc(C)c(Cl)c3)CC2=O)cc1Cl	–	–	–	–
O=C(CCc1ccccc1)Nc1cc(F)c2nc(N3CCOCC3)ccc2c1	–	–	–	–
CCc1nccn1Cc1noc(-c2ccc(C)c(C)c2)n1	–	–	–	39
Cc1ccc([C@H]2C[C@@H](O)[C@@H](O)[C@@H]2NC(=O)c2ccccc2)cc1	–	37	–	–
CCN1C(=O)c2cccnc2Sc2cc(NC(=O)CCc3cccc(OC)c3)ccc21	–	–	–	44
O=C(CCc1c[nH]c2ccccc12)Nc1ccc(N2CCOCC2)cc1	60.2	33.5	–	61.6
CN(C(=O)C1(c2ccc(Cl)cc2)CC1)c1nc2c(s1)CCc1occc1-2	–	–	–	–
CCOc1ccccc1Oc1nc(-c2cccnc2)nc2ccccc12	–	–	–	–
CCOc1cccc(N(C(=O)c2cnccn2)C(C(=O)Nc2ccc(F)cc2)c2ccccc2C)c1 (stereo unspecified)	–	–	–	–
O=C(Cn1c(=O)n(CCC(=O)N2CCc3ccccc3C2)c(=O)c2ccccc21)NCc1ccccc1Cl	76.7	52.7	–	49.1
Cc1cccc(NC(=O)c2cc3ccccc3c(=O)s2)c1	69	·	–	·
COc1ccc(N2CCN(C(=O)c3cncc(NS(=O)(=O)c4ccc(F)cc4)c3)CC2)cc1	–	–	–	–
O=C(Cc1ccccc1)Nc1oc2ccccc2c(=O)c1-c1ccc2c(c1)OCO2	–	32	–	–
CCNC(=O)CSc1nnc(-c2ccc(Cl)cc2)n1Cc1ccco1	–	–	–	–
CC1(C)Cc2c(sc3nc(Cc4ccccc4)nc(SCC(=O)Nc4ccccc4)c23)CO1	35	56	–	–
CC(C)c1ccc(NC(=O)C2C3C=CC4(O3)C2C(=O)N(CCc2ccc(Cl)cc2)C4C(=O)NC2CCCCC2)cc1 (stereo unspecified)	–	–	–	–
O=C(CC1Oc2ccccc2NC1=O)Nc1ccccc1Br (stereo unspecified)	59	–	–	–
CCNc1cc(N2CCCC(CCC(=O)Nc3cc(C)ccc3OC)C2)ncn1 (stereo unspecified)	–	–	–	–
COc1cc(-n2c(=O)c3ccccc3n(Cc3cccc(F)c3)c2=O)cc(OC)c1OC	–	35	–	–
SMILES	USP17 block	USP30 block	OTUD3 inh	USP28 inh
CCCOc1ccc(CNC(=O)C2CCN(c3ccncc3)CC2)cc1	–	–	–	35
O=C(C1CCN(c2ccc(N3CCCCC3)nn2)CC1)N1CCN(c2ccccc2)CC1	–	–	–	–
COc1ccc(-c2cc(-c3nnc(COC(=O)CC4CCCC4)o3)c3ccccc3n2)cc1OC	–	–	–	–
COc1ccc(NC(=O)N2CCCC(CN3CCc4ccccc4C3)C2)c(OC)c1 (stereo unspecified)	–	–	–	–
O=c1c2c(nc3nc(C(c4ccccc4)c4ccccc4)[nH]n13)CCC2	–	–	–	–
O=C(Nc1ccc(NC(=O)c2ccccc2O)cc1)Nc1ccc(OCc2ccccc2)cc1	–	–	–	–
Cc1ccc(NC(=O)c2cc3c(s2)-c2ccccc2OC3)c(Cl)c1	–	41	–	–
CCOC(=O)c1cccc(NC(=O)Cc2cccc3ccccc23)c1	–	–	–	–
CN(C)CCCN(C(=O)c1ccco1)c1nc2ccc(F)cc2s1	–	–	–	–
O=S(=O)(Nc1cc(F)ccc1F)c1c[nH]c2ncccc12	–	–	–	–
O=C1CCC[C@]2(CN(S(=O)(=O)CCc3ccncc3)C[C@H]2c2cccnc2)N1	–	–	–	–
Cc1c(C(=O)c2ccc3ccccc3c2)nnn1-c1ccc([N+](=O)[O-])cc1	–	–	–	–
CCOc1ccccc1C(=O)NCC(=O)OC(C(=O)c1c[nH]c2ccccc12)c1ccccc1 (stereo unspecified)	54	–	–	–
COc1ccc(CCN2Cc3cc4ccccc4nc3OC2=O)cc1	–	–	–	–
CC(=O)N1CCc2cc(S(=O)(=O)NCCC(=O)Nc3ccc(C)cc3C)ccc21	–	–	–	–
COC(=O)c1ccccc1NC(=O)c1cc2ccccc2c(=O)s1	–	–	–	–
Cc1cccc(NC(=O)c2ccc(C)c(C)c2)c1	–	–	–	34
Cc1cccc(NC(=O)Nc2ccc(C)c(C)c2)c1	–	31	–	–
CCCCN(C)C(=O)c1cc2c(=O)n3cccc(C)c3nc2n1Cc1ccccc1	63	42	–	–
O=S(=O)(NC1CCc2ccccc21)c1ccc(-n2cnnn2)cc1 (stereo unspecified)	–	39	–	–
CCN1C(=O)c2cccnc2Sc2cc(NC(=O)c3ccc(Cl)s3)ccc21	–	–	–	51
COc1cccc(C(=O)Nc2ncc3c(n2)CC(c2cccc(Cl)c2)CC3=O)c1 (stereo unspecified)	–	–	–	–
O=C(COc1ccc(Cl)cc1)Nc1ccc(S(=O)(=O)Nc2ccccc2)cc1	40.5	37.5	–	–
Cc1ccc(-c2csc3ncn(Cc4ccco4)c(=O)c23)cc1	–	–	–	32.0
CS(=O)(=O)N[C@H]1C[C@@H]2C[C@H]1N(C(=O)Nc1ccc3c(c1)CCC3)C2	–	–	–	–
SMILES	USP17 block	USP30 block	OTUD3 inh	USP28 inh
COc1ccccc1NS(=O)(=O)c1ccc(NC(=O)Cc2ccc(Cl)cc2)cc1	45.4	–	–	–
O=C(O)C1CCC1C(=O)N1CCN(c2ccc(C(F)(F)F)cn2)CC1 (stereo unspecified)	–	–	–	–
O=S(=O)(c1ccccc1)c1cnc2ccccc2c1N1CCCCC1	–	31	–	–
COc1cc(OC)cc(C(=O)N2CCN(c3ccc(-c4ccncc4)nn3)CC2)c1	–	–	–	–
CC(=O)NC(Cc1cccc(F)c1)C(=O)NC1CCN(S(=O)(=O)c2ccccc2)CC1 (stereo unspecified)	–	–	–	–
COc1ccccc1CNC(=O)C1COc2ccccc2C1 (stereo unspecified)	–	·	–	·
CCN(CC)C(=O)[C@@]1(c2ccccc2)C[C@H]1COc1ccc(C)cc1	30	–	–	–
Cc1cccc(-n2nnc(C(=O)Nc3ccc(F)cc3)c2C)c1	–	32	–	–
N#Cc1ccc(C(=O)Nc2cccc(C(=O)N3CCCC3C(=O)NC3CCCC3)c2)cc1 (stereo unspecified)	–	–	–	–
Nc1c(S(=O)(=O)c2ccccc2)c2nc3ccccc3nc2n1CCNC(=O)C1CC1	–	–	–	–
O=C(COC(=O)c1ccccc1O)Nc1ccc2[nH]c(=O)[nH]c2c1	–	34	–	–
O=C(Nc1ccccc1Br)c1ccn(COc2ccccc2F)n1	64.8	34.3	–	–
Cc1ccc(-c2nc(NC(=O)c3ccccn3)sc2C)cc1	–	–	–	–
